{"source": "PubChem BioAssay AID504895", "about": "(National Center for Advancing Translational Sciences (NCATS), 2011)", "note": "Results filed as inconclusive are left out. Active and inactive are the calls of the source. Calls follow the shape of the dose curve; as a rule, active = well fitted curve in the direction sought with a large enough effect; inconclusive = small, poorly fitted or top-dose-only effect, or another doubt; inactive = no such curve, though single readings can be large or run the other way."}
{"molecular_target": "Protein phosphatase EYA2 (Homo sapiens) (UniProt O00167)", "sequence (O00167 whole entry, looked up)": "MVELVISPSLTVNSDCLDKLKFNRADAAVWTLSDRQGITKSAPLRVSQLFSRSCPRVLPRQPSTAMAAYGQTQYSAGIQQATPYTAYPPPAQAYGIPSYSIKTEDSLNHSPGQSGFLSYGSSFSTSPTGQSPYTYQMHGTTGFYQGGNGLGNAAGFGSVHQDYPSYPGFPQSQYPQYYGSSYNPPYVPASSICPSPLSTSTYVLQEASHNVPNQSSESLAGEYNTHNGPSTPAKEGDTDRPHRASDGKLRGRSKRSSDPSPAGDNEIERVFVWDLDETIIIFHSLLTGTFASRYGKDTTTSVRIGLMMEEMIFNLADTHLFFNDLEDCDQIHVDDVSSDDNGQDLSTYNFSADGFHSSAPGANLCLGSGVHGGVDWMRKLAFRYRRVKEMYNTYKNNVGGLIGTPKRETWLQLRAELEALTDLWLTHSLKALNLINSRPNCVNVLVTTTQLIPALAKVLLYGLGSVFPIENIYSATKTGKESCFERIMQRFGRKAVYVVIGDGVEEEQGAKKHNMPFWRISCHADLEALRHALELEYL", "assay": "Inhibitors of Eya2ED: Hit Confirmation in Primary Screen", "conditions": "Recombinant Eya2ED, OMFP fluorescence phosphatase assay; series mostly up to 76.9 µM; activity change, negative = inhibition: at the top concentration", "text": "The Eya proteins (Eya1-4) were originally identified as essential co-activators of the Six1 transcription factor. […] Knockdown of Six1 decreases cancer cell proliferation and metastases in several different cancer models. […] A fluorescence-based HTS assay has been perfomed against the Molecular Libraries Small Molecule Repository (MLSMR) and has the AID 488837 in this database. After completion of the primary screen, hits were re-ordered and tested again in the primary screen in a 12 point titration. NIH Chemical Genomics Center [NCGC] NIH Molecular Libraries Probe Centers Network [MLPCN] MLPCN Grant: DA030559-01 Assay Submitter (PI): Rui Zhao, University of Colorado, Denver\nThe Eya2 enzyme was kindly provided by the laboratory of Dr. Rui Zhao. The 3-O-methyl-fluorescein phosphate (OMFP) substrate and all buffer reagents were purchased from Sigma Aldrich. qHTS Assay Setup: 1. Buffer- 50 mM HEPES pH 7.5, 50 mM NaCl, 5 uM MgCl2, 0.05% BSA, 1 mM DTT. 2. OMFP Stock- 10 mM solution prepared in 100% DMSO and stored in single use aliquots at -20C. Assay Procedure- 1. Dispense 1.5 ul per well of Eya2 at 0.2 uM in black medium binding 1536 well Greiner plate 2. Transfer 23 nl of compound and control compound (EGTA) to plate 3. Incubate at ambient for 10 minutes 4. Dispense 1.5 ul per well of OMFP at 50 uM 5. Incubate at ambient for 10 minutes 6. Read on ViewLux using Excitation = 485 nm, Emission = 525 nm"}
{"smiles": "COc1ccc(CCc2nc(C)ccc2O)cc1", "activity change, negative = inhibition": "-2.2% (inactive)"}
{"smiles": "O=C(N/N=C\\c1ccc(Sc2ccccn2)o1)c1cccc(Br)c1", "Potency": "1.84 µM (active)"}
{"smiles": "O=C(NC1CCN(Cc2ccccc2)CC1)c1cccc(S(=O)(=O)Nc2ccc(SC(F)F)cc2)c1", "activity change, negative = inhibition": "-5.61% (inactive)"}
{"smiles": "O=S(=O)(Cc1ccccc1Cl)N1CCN(Cc2ccc3c(c2)OCO3)CC1", "activity change, negative = inhibition": "-4.31% (inactive)"}
{"smiles": "O=C1/C(=C/c2cccs2)N=C(c2cccs2)N1Nc1ccccc1", "activity change, negative = inhibition": "-17.4% (inactive)"}
{"smiles": "O=C(CCc1nc2ccccc2s1)NCc1ccccc1F", "activity change, negative = inhibition": "7.84% (inactive)"}
{"smiles": "O=C(NCCc1ccc(Cl)cc1)C1CCN(C(=O)N2CCOc3ccccc32)CC1", "activity change, negative = inhibition": "-4.76% (inactive)"}
{"smiles": "Cc1cc(/C=C2\\SC(=S)NC2=O)cc(C)c1O", "activity change, negative = inhibition": "0.396% (inactive)"}
{"smiles": "Cc1cc(C)n(C(=O)COc2ccccc2[N+](=O)[O-])n1", "activity change, negative = inhibition": "-7.27% (inactive)"}
{"smiles": "COc1ccc2oc(C(=O)OCC(=O)N3CCCCC3C)c(C)c2c1", "note": "(stereo not given)", "activity change, negative = inhibition": "-10.1% (inactive)"}
{"smiles": "CC1CN(S(=O)(=O)c2ccc(C(=O)Nc3nnc(-c4ccco4)o3)cc2)CC(C)O1", "note": "(stereo not given)", "activity change, negative = inhibition": "12.1% (inactive)"}
{"smiles": "O=C(c1ccccc1Cl)N1CCN(C(=O)C2CCCO2)CC1", "note": "(stereo not given)", "activity change, negative = inhibition": "-18.2% (inactive)"}
{"smiles": "CSCC[C@H](NC(=O)[C@@H]1Cc2ccccc2CN1)C(=O)Nc1ccc2c(c1)OCCO2", "activity change, negative = inhibition": "0.798% (inactive)"}
{"smiles": "CCCc1nnc(SCc2ccc(C(=O)OC)o2)n1N", "activity change, negative = inhibition": "7.95% (inactive)"}
{"smiles": "COc1ccc2c(c1)[C@H]1[C@H](CO2)[C@H](c2ccccc2)[C@]2(C)C(=O)Nc3ccc(F)cc3C(=O)N12", "activity change, negative = inhibition": "-16.7% (inactive)"}
{"smiles": "Cc1ccc(N(CC(=O)N2CCOCC2)S(C)(=O)=O)cc1Cl", "activity change, negative = inhibition": "-1.2% (inactive)"}
{"smiles": "Cc1cc(C(=O)N/N=C/C=C/c2ccc3c(c2)OCO3)n[nH]1", "activity change, negative = inhibition": "-25.5% (inactive)"}
{"smiles": "Cc1c(NS(=O)(=O)c2ccc(N)cc2)c(=O)n(-c2ccccc2)n1C", "activity change, negative = inhibition": "-15.5% (inactive)"}
{"smiles": "O=C(COC(=O)c1cc(S(=O)(=O)N2CCCC2)ccc1O)Nc1ccccc1Br", "activity change, negative = inhibition": "-5.64% (inactive)"}
{"smiles": "CCOC(=O)C1CCCN(Cc2cc(Br)c(OC)cc2OC)C1", "note": "(stereo not given)", "activity change, negative = inhibition": "-24.3% (inactive)"}
{"smiles": "Cc1ccc(OCC(=O)N2c3ccccc3NC(=O)C2(C)C)c([N+](=O)[O-])n1", "activity change, negative = inhibition": "-20.5% (inactive)"}
{"smiles": "CCOc1ccccc1N(CC(=O)Nc1cc(OC)ccc1OC)S(C)(=O)=O", "activity change, negative = inhibition": "11.2% (inactive)"}
{"smiles": "Cc1c(NC(=O)C(C)OC(=O)CCC2CCCC2)c(=O)n(-c2ccccc2)n1C", "note": "(stereo not given)", "activity change, negative = inhibition": "13.1% (inactive)"}
{"smiles": "O=C(NC(=S)Nc1ccccc1N1CCCCC1)c1ccc(F)cc1Cl", "activity change, negative = inhibition": "-8.89% (inactive)"}
{"smiles": "CC(C)CN1C(=O)c2ccc(NC(=O)c3ccccc3F)cc2C1=O", "activity change, negative = inhibition": "-10.4% (inactive)"}
{"smiles": "COc1ccc(CC(=O)Nc2cccnc2)cc1", "activity change, negative = inhibition": "-22.4% (inactive)"}
{"smiles": "CC1(c2ccccc2Cl)NC(=O)N(CC(=O)N2CCc3ccccc3C2)C1=O", "note": "(stereo not given)", "activity change, negative = inhibition": "-2.47% (inactive)"}
{"smiles": "O=C(NN=Cc1ccccc1Cl)c1ccc(-n2cnnn2)cc1", "activity change, negative = inhibition": "0.806% (inactive)"}
{"smiles": "CN(CCCC(=O)N1CCN(c2ncccn2)CC1)S(=O)(=O)c1ccc(F)cc1", "activity change, negative = inhibition": "-1.76% (inactive)"}
{"smiles": "O=C(N/N=C/c1ccc(Sc2nc3ccccc3[nH]2)o1)c1ccncc1", "activity change, negative = inhibition": "-12.2% (inactive)"}
{"smiles": "Cn1c(N)c(C(=O)CSc2nnc(C3CC3)n2-c2ccccc2)c(=O)[nH]c1=O", "activity change, negative = inhibition": "-7.48% (inactive)"}
{"smiles": "Cn1cccc1C(=O)Nc1ccc(Cl)c(S(=O)(=O)N2CCCCC2)c1", "activity change, negative = inhibition": "-22.9% (inactive)"}
{"smiles": "CN1CC[n+]2cnc3ccccc3c21", "activity change, negative = inhibition": "-18.8% (inactive)"}
{"smiles": "COC(=O)C1=C(C)Nc2ncnn2C1c1ccco1", "note": "(stereo not given)", "activity change, negative = inhibition": "-29.7% (inactive)"}
{"smiles": "Oc1oc(C=Nc2ccc(F)cc2F)c2ccccc12", "activity change, negative = inhibition": "-7.45% (inactive)"}
{"smiles": "CC(NC(=S)NNS(=O)(=O)c1ccc(C(C)(C)C)cc1)c1ccccc1", "note": "(stereo not given)", "activity change, negative = inhibition": "-17.1% (inactive)"}
{"smiles": "COc1ccc(/C=C(\\C#N)C(=O)OCC(=O)N2CC(C)OC(C)C2)cc1", "note": "(stereo not given)", "activity change, negative = inhibition": "-19.7% (inactive)"}
{"smiles": "COC(=O)C(NNc1ccccc1)(NC(=O)c1cccc(F)c1)C(F)(F)F", "note": "(stereo not given)", "activity change, negative = inhibition": "1.48% (inactive)"}
{"smiles": "O=C(CC(c1ccccc1)c1ccccc1)Nc1ccc(Cl)cn1", "activity change, negative = inhibition": "-4.3% (inactive)"}
{"smiles": "O=C(O)/C=C/C(=O)Nc1ccc2nccnc2c1", "activity change, negative = inhibition": "-13.7% (inactive)"}
